High-throughput results deposited in PubChem by National Center for Advancing Translational Sciences (NCATS).
DT40 TDP1 CPT: growth inhibition of DT40 Tdp1-/-;hTDP1 cells with camptothecin (screen for TDP1 inhibitors). Potency, µM (series often up to 46.2 µM), for the others: top-dose activity change, negative = growth inhibition, most hits filed as inhibitors. chicken DT40 Tdp1-/-;hTDP1 cells + 20 nM CPT, ATP luminescence, 48 h. hit rate 12% among 420,000; note: potency is the fitted concentration of half-maximal effect; nearly all actives have a fitted effect of over 55% in size
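Chicken DT40 Tdp1-/- cells complemented with human TDP1, 400 cells/well, exposed to compounds plus 20 nM camptothecin for at least 48 h at 37 C; viability read as ATP content by CellTiter-Glo luminescence.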
12-LOX inh: ALOX12 (human) lipoxygenase inhibition | P18054 | purified 12hLO, xylenol orange hydroperoxide absorbance | Potency, µM (titrated, usually from 108 µM), without a hit: at the highest dose activity change, negative = inhibition, usual class: inhibitors | hit rate 1.1% among 580,000 | AID 1671190; note: potency is the fitted concentration of half-maximal effect
Target sequence (P18054 whole entry, looked up): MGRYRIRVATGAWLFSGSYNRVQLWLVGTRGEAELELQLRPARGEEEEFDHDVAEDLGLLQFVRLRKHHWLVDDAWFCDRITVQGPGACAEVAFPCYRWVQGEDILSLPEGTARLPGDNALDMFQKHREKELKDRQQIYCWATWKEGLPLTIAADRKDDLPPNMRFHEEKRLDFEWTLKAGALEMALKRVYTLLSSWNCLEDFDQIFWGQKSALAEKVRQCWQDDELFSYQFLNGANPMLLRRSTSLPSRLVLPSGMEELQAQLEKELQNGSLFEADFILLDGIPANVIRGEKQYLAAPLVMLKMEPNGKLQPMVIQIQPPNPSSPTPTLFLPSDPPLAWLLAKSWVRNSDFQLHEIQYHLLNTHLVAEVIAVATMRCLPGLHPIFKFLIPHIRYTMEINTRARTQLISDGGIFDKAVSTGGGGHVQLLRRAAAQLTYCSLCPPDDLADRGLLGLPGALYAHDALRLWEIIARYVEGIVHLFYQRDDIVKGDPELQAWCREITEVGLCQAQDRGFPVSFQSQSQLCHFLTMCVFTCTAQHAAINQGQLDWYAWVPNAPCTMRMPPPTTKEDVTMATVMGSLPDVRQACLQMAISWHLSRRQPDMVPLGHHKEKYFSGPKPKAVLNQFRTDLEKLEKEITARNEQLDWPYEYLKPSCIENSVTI
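Purified human 12hLO (150 nM final) in 25 mM Hepes, 0.01% Triton X-100, pH 7.0 was preincubated 15 min at room temperature with compound. Then 40 uM arachidonic acid was added, 30 min. Hydroperoxide was read by Fe-XO absorbance ratio 573/405 nm.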
IL-1B inflam inh: blocks inflammasome-driven IL-1 beta release. activity change, % at 57.5 µM. THP-1 LPS/ATP IL-1B secretion, AlphaLISA, 16 h; active compounds read low. AID 743279. hit rate 4.7% among 360,000; in the data active = activity change below about -50%; inconclusive = mostly about -30% to -49%
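Secreted IL-1B measured by AlphaLISA bead assay after 16 h compound exposure of THP-1 cells; compounds (final up to 57.5 uM) added 1 h before LPS (250 ng/mL) and ATP (1.25 mM) stimulation; lower signal means less secretion.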
HT1080NT lethal: kills 2HG-producing HT-1080-NT fibrosarcoma cells. HT-1080-NT fibrosarcoma viability, CellTiter-Glo ATP luminescence, 48 h. Potency, µM (titrated, usually from 46.1 µM), inactives show top-dose activity, negative = less viability, most hits filed as cytotoxic. hit rate 1.6% among 360,000. AID 686970;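 note: NT is the 2HG producing partner of a matched IDH1 knockdown line; potency is the fitted concentration of half-maximal effect; 0% = DMSO-treated cells and -100% = media-only wells without cells; nearly all actives have a fitted effect of over 55% in size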
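Read-out is CellTiter-Glo luminescence after 10 minutes at room temperature, following 48 hours' compound treatment of HT-1080-NT cells (750 cells/well, RPMI, 5% FBS, 37 degrees C).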
HT1080 IDH1KD tx: kills HT-1080 cells with IDH1 knockdown | HT-1080 IDH1 knockdown viability, ATP luminescence, 48 h | Potency, µM (highest dose often 46.1 µM), for inactives: at the highest dose activity, negative = toxicity, usual class: cytotoxic | hit rate 2% among 360,000 | AID 686971;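 note: potency is the fitted concentration of half-maximal effect; 0% = DMSO wells and -100% = cell-free medium wells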
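Viability of IDH1-knockdown HT-1080 fibrosarcoma cells was assessed by CellTiter-Glo after 48 h at 37 °C with titrated compound; concentration-effect curves were classified by fit quality and response size.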
DT40 TDP1 no CPT: qHTS for Inhibitors of human tyrosyl-DNA phosphodiesterase 1 (TDP1): qHTS in cells in absence of CPT | DT40 Tdp1-/- hTDP1 cells, no CPT, ATP luminescence, 48 h | Potency, µM (highest dose often 46.2 µM), inactives show at the highest dose activity change, negative = growth inhibition, most hits filed as inhibitors | hit rate 15% among 420,000 | AID 686978, 2013; note: potency is the fitted concentration of half-maximal effect; nearly all actives have a fitted effect of over 55% in size
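Camptothecin absent (DMSO only). Human TDP1-complemented DT40 knockout cells, 400 cells/well, 37 °C for minimum 48 hr; ATP measured via CellTiter-Glo, 30 min dark incubation, luminescence.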
* = called active by the depositor; [ ] = another dose, or the depositor's remark. The sample as a whole holds a higher share of hits than the screen did. Unless noted, calls come from the whole dose curve; as a rule, active = well fitted curve in the direction sought with a large enough effect; inconclusive = small, poorly fitted or top-dose-only effect, or another doubt; inactive = no such curve, though single readings can be large; an effect the other way counts as inactive or inconclusive. Unless noted, % is set by controls: 0 for no effect and ±100 for the full control effect.

What do the screens show for `CCOc1cccc(C(=O)NC(=S)Nc2ccc(N3CCCC3)cc2)c1`?
DT40 TDP1 CPT: -23%; 12-LOX inh: inconclusive; IL-1B inflam inh: -20; HT1080NT lethal: -3%; HT1080 IDH1KD tx: 2%; DT40 TDP1 no CPT: inconclusive

Results for Cc1ccc(C)c2[nH]c(=O)c(C(c3nnnn3Cc3ccccc3)N3CCc4ccccc4C3)cc12 (stereo not given) ?
DT40 TDP1 CPT: 21µM*; 12-LOX inh: -25%; IL-1B inflam inh: -10; HT1080NT lethal: -29%; HT1080 IDH1KD tx: -27%; DT40 TDP1 no CPT: -11%

Results for CCN1CCN(c2ccc(NC(=O)c3cc(S(=O)(=O)N4CCCC4)ccc3Cl)cc2)CC1 ?
DT40 TDP1 CPT: inconclusive; 12-LOX inh: -20%; IL-1B inflam inh: 21; HT1080NT lethal: -2%; HT1080 IDH1KD tx: -1%; DT40 TDP1 no CPT: 26µM*

Results for NC(Cc1ccc(F)cc1)c1csc(Nc2ccc(C(F)(F)F)cn2)n1 (stereo not given) ?
DT40 TDP1 CPT: 13µM*; 12-LOX inh: inconclusive; IL-1B inflam inh: -55*; HT1080NT lethal: inconclusive; HT1080 IDH1KD tx: inconclusive; DT40 TDP1 no CPT: 9.2µM*

How did CCOC(=O)Cc1c(C(=O)OCC)nnc2c(-c3ccc(Cl)cc3)c(C)nn12 do in these assays?
12-LOX inh: 2%

How did CN1C(=O)CCC2(CNC(=O)c3cccc4nccnc34)CCCC=C12 (stereo not given) do in these assays?
12-LOX inh: 19%

Results for OCCNc1ncnc2c1ncn2[C@H]1CN(Cc2ccc(Cl)cc2)C[C@@H](CO)O1 ?
DT40 TDP1 CPT: -29%; 12-LOX inh: -15%; IL-1B inflam inh: 5; HT1080NT lethal: 8%; HT1080 IDH1KD tx: 11%; DT40 TDP1 no CPT: inconclusive

How did CCOc1ccc(CN(C)C(C)C(=O)NCc2ccccc2)cc1 (stereo not given) do in these assays?
DT40 TDP1 CPT: inconclusive; 12-LOX inh: -10%; IL-1B inflam inh: 11; HT1080NT lethal: 6%; HT1080 IDH1KD tx: -3%; DT40 TDP1 no CPT: inconclusive

What do the screens show for `COc1ccc(-c2nc(C#N)c(NCCc3ccccc3)o2)cc1`?
DT40 TDP1 CPT: 15µM*; 12-LOX inh: -9%[57.4 µM]; IL-1B inflam inh: -4; HT1080NT lethal: -10%; HT1080 IDH1KD tx: 20%; DT40 TDP1 no CPT: 14µM*

How did CC(=O)NCC1(COc2cnccn2)C[C@@H](O)[C@@H](O)C1 (stereo not given in full) do in these assays?
12-LOX inh: 1%[176 µM]

Results for CCCNC(=O)N1CC(c2noc(C3CCCN3CC3CC3)n2)C1 (stereo not given) ?
12-LOX inh: 41%

How did Clc1ccc(Oc2cccc(CN3CCN(C4CCNC4)CC3)c2)cc1 (stereo not given) do in these assays?
12-LOX inh: 47%

Results for O=C(NCCc1ccncc1)c1ccc2nc(Cc3cccc(Cl)c3)oc2c1 ?
DT40 TDP1 CPT: 1%; 12-LOX inh: 0%; IL-1B inflam inh: -6; HT1080NT lethal: -2%; HT1080 IDH1KD tx: -2%; DT40 TDP1 no CPT: -24%

How did CCn1nc(C(=O)Nc2nc3c(s2)CCC3)c2ccccc2c1=O do in these assays?
12-LOX inh: -5%

Results for COCC(=O)N1CCN(CC(=O)Nc2ccc(C)cc2)[C@H]2CS(=O)(=O)C[C@H]21 ?
12-LOX inh: 23%

Results for CCN1CCOC(=O)C1CC(=O)Nc1ccc(C)c(Cl)c1 (stereo not given) ?
DT40 TDP1 CPT: 7.3µM*; 12-LOX inh: -21%; DT40 TDP1 no CPT: 5.8µM*

What do the screens show for `CCOC(=O)c1c(NC(=O)c2ccc(S(=O)(=O)N3CCC(C)CC3)cc2)sc2c1CCN(CC)C2`?
DT40 TDP1 CPT: 13µM*; 12-LOX inh: inconclusive; DT40 TDP1 no CPT: 21µM*

How did CCOC(=O)c1c(NC(=O)Cc2cccs2)sc(C(=O)NC2CCCCC2)c1C do in these assays?
DT40 TDP1 CPT: inconclusive; 12-LOX inh: -17%; IL-1B inflam inh: 13; HT1080NT lethal: 7%; HT1080 IDH1KD tx: 7%; DT40 TDP1 no CPT: 16µM*

Results for CCOCCCn1c(=NC(=O)c2ccco2)c(C(=O)OCC)cc2c(=O)n3cccc(C)c3nc21 ?
DT40 TDP1 CPT: 16µM*; 12-LOX inh: -22%; IL-1B inflam inh: -20; HT1080NT lethal: 0%; HT1080 IDH1KD tx: -1%; DT40 TDP1 no CPT: 12µM*

What do the screens show for `CCCOc1ccc(F)cc1-c1cc(C(=O)NCc2ccccc2)[nH]n1`?
DT40 TDP1 CPT: inconclusive; 12-LOX inh: 1%; IL-1B inflam inh: inconclusive; HT1080NT lethal: -4%; HT1080 IDH1KD tx: -2%; DT40 TDP1 no CPT: inconclusive

What do the screens show for `O=C(c1ccccc1)c1ccc(NCCCn2ccnc2)c([N+](=O)[O-])c1`?
DT40 TDP1 CPT: -29%; 12-LOX inh: -19%; IL-1B inflam inh: -74*; HT1080NT lethal: -24%; HT1080 IDH1KD tx: -21%; DT40 TDP1 no CPT: inconclusive

How did CCCCN(C)CCNC(=O)c1cc2c(-c3cccc(OC)c3)nn(C)c2s1 do in these assays?
DT40 TDP1 CPT: inconclusive; 12-LOX inh: -12%; IL-1B inflam inh: -87*; HT1080NT lethal: 18µM*; HT1080 IDH1KD tx: 23µM*; DT40 TDP1 no CPT: 21µM*

How did COc1ccc(OCc2cc(=O)[nH]c3ccccc23)cc1 do in these assays?
DT40 TDP1 CPT: -17%; 12-LOX inh: inconclusive; IL-1B inflam inh: -11; HT1080NT lethal: 2%; HT1080 IDH1KD tx: 1%; DT40 TDP1 no CPT: -25%

How did O=C1OCCCN1C1CCN(S(=O)(=O)c2cccs2)CC1 do in these assays?
12-LOX inh: 9%[6.33 µM]

How did O=C(CSc1nnc2[nH]c(=O)c(Cc3ccccc3)nn12)Nc1cccc(Cl)c1 do in these assays?
12-LOX inh: 25µM*

What do the screens show for `Cc1cc2nn(-c3ccccc3)nc2cc1NC(=O)COc1ccc(Cl)cc1`?
DT40 TDP1 CPT: inconclusive; 12-LOX inh: -14%; DT40 TDP1 no CPT: inconclusive

What do the screens show for `CC(=O)c1cccc(NS(=O)(=O)c2ccc(N/C=C/C(=O)c3ccc(F)cc3)cc2)c1`?
DT40 TDP1 CPT: 12µM*; 12-LOX inh: -19%; IL-1B inflam inh: -76*; HT1080NT lethal: inconclusive; HT1080 IDH1KD tx: inconclusive; DT40 TDP1 no CPT: 18µM*

Results for CC(=O)OCC1(C)CN(c2ccccc2)NC1=O (stereo not given) ?
DT40 TDP1 CPT: 21µM*; 12-LOX inh: 40µM*; IL-1B inflam inh: 24; HT1080NT lethal: inconclusive; HT1080 IDH1KD tx: 23µM*; DT40 TDP1 no CPT: inconclusive
